Laboratory results from the supplement of paper PMC12494721.
Structures can show the parent of a compound that is named as a salt.

system: Escherichia coli IAI1; test: growth (OD595) fold change vs plate DMSO controls (fold change (ratio)); higher = more growth; details: incubation time: 27 h, anaerobic, 37 °C
How it was run: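 After 27 h at 37 °C under anaerobic conditions, 96-well cultures in mGAM were shaken and read at 595 nm. The readings were blank-subtracted, corrected for compound background using 20 µM compound solutions in water, and converted to OD with a calibration factor of 5. Growth is defined as the fold change over the median of DMSO controls on each plate. Fold changes above 1.5 were set to NA, and each value is the mean of 2 biological replicates.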

Question: How did the growth turn out when CN1CCCN=C1/C=C/c1cccc(O)c1 [Oxantel pamoate] (20 µM) was run?
Answer: The growth was 1.04.

Question: How did the growth turn out when COC(=O)[C@H](c1ccccc1Cl)N1CCc2sccc2C1 [Clopidogrel] (20 µM) was run?
Answer: Its growth is 1.25.

Question: For CCCCCCCCCCCCCCCCCCCCCC(=O)Nc1ccn([C@@H]2O[C@H](CO)[C@@H](O)[C@@H]2O)c(=O)n1 [Enocitabine] (20 µM), which growth is on record?
Answer: The growth was 0.973.

Question: How did the growth turn out when CN(C)CCCN1c2ccccc2[S+]([O-])c2ccc(Cl)cc21 (centres undefined) [Chlorpromazine Sulfoxide] (20 µM) was run?
Answer: The growth was 0.996.

Question: With CCN(CC)CCOC(=O)C1(c2ccc([N+](=O)[O-])cc2)CCCC1 [Nitrocaramiphen hydrochloride] (20 µM) as the compound, how does the growth read?
Answer: Its growth is 1.07.

Question: Which growth does the source give for COc1ccc(CC2c3cc(OC)c(OC)cc3CC[N+]2(C)CCC(=O)OCCCCCOC(=O)CC[N+]2(C)CCc3cc(OC)c(OC)cc3C2Cc2ccc(OC)c(OC)c2)cc1OC (centres undefined) [Atracurium besylate] (20 µM) here?
Answer: The growth was 1.13.

Question: Which growth does the source give for O=C(O)C[C@H](O)C[C@H](O)/C=C/c1c(C2CC2)nc2ccccc2c1-c1ccc(F)cc1 [Pitavastatin calcium] (20 µM) here?
Answer: The growth was 1.01.

Question: CC(Cc1cccc(C(F)(F)F)c1)NCCOC(=O)c1ccccc1 (centres undefined) [Benfluorex] (20 µM) was tested. Which growth did it give?
Answer: Its growth is 0.988.

Question: How did the growth turn out when S=c1[nH]cnc2nc[nH]c12 [Mercaptopurine] (20 µM) was run?
Answer: Its growth is 1.1.

Question: CC(C(=O)O)c1ccc(N2Cc3ccccc3C2=O)cc1 (centres undefined) [Indoprofen] (20 µM) was tested. Which growth did it give?
Answer: The growth was 0.99.

Question: Which growth does the source give for C[C@@H](O[C@H]1OCCN(Cc2n[nH]c(=O)[nH]2)[C@H]1c1ccc(F)cc1)c1cc(C(F)(F)F)cc(C(F)(F)F)c1 [Aprepitant] (20 µM) here?
Answer: Its growth is 0.988.

Question: Cc1nnc(NS(=O)(=O)c2ccc(N)cc2)s1 [Sulfamethizole] (20 µM) was tested. Which growth did it give?
Answer: Its growth is 1.05.

Question: How did the growth turn out when O=C(Cn1c(=O)sc2ccc(Cl)cc21)N1CCN(CCO)CC1 [Tiaramide Hydrochloride] (20 µM) was run?
Answer: The growth was 1.

Question: For Clc1ccc(COC(Cn2ccnc2)c2ccc(Cl)cc2Cl)c(Cl)c1 (centres undefined) [Miconazole] (20 µM), which growth is on record?
Answer: The growth was 1.18.

Question: For Cc1cn[nH]c1 [Fomepizole] (20 µM), which growth is on record?
Answer: Its growth is 0.987.

Question: For CC[C@H]1OC(=O)[C@H](C)[C@@H](O[C@H]2C[C@@](C)(OC)[C@@H](O)[C@H](C)O2)[C@H](C)[C@@H](O[C@@H]2O[C@H](C)C[C@H](N(C)C)[C@H]2O)[C@](C)(OC)C[C@@H](C)C(=O)[C@H](C)[C@@H](O)[C@]1(C)O [Clarithromycin] (20 µM), which growth is on record?
Answer: Its growth is 0.665.

Question: With CCCC(=O)OCOC(=O)C1=C(C)NC(C)=C(C(=O)OC)C1c1cccc(Cl)c1Cl (centres undefined) [Clevidipine] (20 µM) as the compound, how does the growth read?
Answer: The growth was 1.03.

Question: Which growth does the source give for CC[N+](CC)(CC(=O)Nc1c(C)cccc1C)Cc1ccccc1 [Denatonium benzoate] (20 µM) here?
Answer: Its growth is 1.2.

Question: COc1cc(/C=C/C(=O)N2CCN(CC(=O)N3CCCC3)CC2)cc(OC)c1OC [Cinepazide maleate] (20 µM) was tested. Which growth did it give?
Answer: Its growth is 1.06.

Question: Which growth does the source give for COC(=O)C1=C(C)NC(C)=C(C(=O)O[C@H]2CCN(Cc3ccccc3)C2)[C@H]1c1cccc([N+](=O)[O-])c1 [Barnidipine Hydrochloride] (20 µM) here?
Answer: Its growth is 1.08.

Question: For COCCCOc1ccnc(C[S+]([O-])c2nc3ccccc3[nH]2)c1C (centres undefined) [Rabeprazole sodium salt] (20 µM), which growth is on record?
Answer: The growth was 0.993.

Question: For CN(C)[C@@H]1C(=O)C(C(N)=O)=C(O)[C@@]2(O)C(=O)C3=C(O)c4c(O)ccc(Cl)c4[C@@H](O)[C@H]3C[C@@H]12 [Demeclocycline hydrochloride] (20 µM), which growth is on record?
Answer: The growth was 0.0384.

Question: Which growth does the source give for O=C1[C@H]2CCCC[C@H]2C(=O)N1CCCCN1CCN(c2nsc3ccccc23)CC1 [Perospirone hydrochloride] (20 µM) here?
Answer: Its growth is 0.968.

Question: For CC1=C(/C=C/C(C)=C/C=C/C(C)=C/C(=O)O)C(C)(C)CCC1 [Retinoic acid] (20 µM), which growth is on record?
Answer: The growth was 0.973.

Question: C[N+]1(C)CCC(OC(=O)C(O)(c2ccccc2)C2CCCC2)C1 (centres undefined) [Glycopyrrolate bromide] (20 µM) was tested. Which growth did it give?
Answer: The growth was 1.03.

Question: COc1ccc2cc([C@H](C)C(=O)O)ccc2c1 [(S)-Naproxen] (20 µM) was tested. Which growth did it give?
Answer: Its growth is 1.1.

Question: With C1CCC(C(CC2CCCCN2)C2CCCCC2)CC1 (centres undefined) [Perhexiline maleate] (20 µM) as the compound, how does the growth read?
Answer: Its growth is 1.

Question: For COc1ccc(-c2cc(=O)c3c(O)cc(O[C@@H]4O[C@H](CO[C@@H]5O[C@@H](C)[C@H](O)[C@@H](O)[C@H]5O)[C@@H](O)[C@H](O)[C@H]4O)cc3o2)cc1O [Diosmin] (20 µM), which growth is on record?
Answer: Its growth is 0.976.

Question: With CC(C)N1CCN(c2ccc(OCC3COC(Cn4cncn4)(c4ccc(Cl)cc4Cl)O3)cc2)CC1 (centres undefined) [Terconazole] (20 µM) as the compound, how does the growth read?
Answer: The growth was 1.

Question: Which growth does the source give for CCCCNc1ccc(C(=O)OCCN(C)C)cc1 [Tetracaine hydrochloride] (20 µM) here?
Answer: The growth was 1.02.

Question: For CCC(=O)OCC(=O)[C@@]1(OC(=O)CC)[C@H](C)C[C@H]2[C@H]3[C@H]([C@@H](O)C[C@@]21C)[C@@]1(C)C=CC(=O)C=C1C[C@H]3Cl [Alclometasone dipropionate] (20 µM), which growth is on record?
Answer: The growth was 1.07.

Question: With C#CCN(C)CCCOc1ccc(Cl)cc1Cl [Clorgyline hydrochloride] (20 µM) as the compound, how does the growth read?
Answer: The growth was 0.993.

Question: CCCCS(=O)(=O)N[C@@H](Cc1ccc(OCCCCC2CCNCC2)cc1)C(=O)O [Tirofiban hydrochloride] (20 µM) was tested. Which growth did it give?
Answer: Its growth is 0.983.

Question: CC(C)CN(C[C@@H](O)[C@H](Cc1ccccc1)NC(=O)O[C@H]1CCOC1)S(=O)(=O)c1ccc(N)cc1 [Amprenavir] (20 µM) was tested. Which growth did it give?
Answer: The growth was 1.05.

Question: With CC[C@H](C)C(=O)O[C@H]1C[C@@H](C)C=C2C=C[C@H](C)[C@H](CC[C@@H]3C[C@@H](O)CC(=O)O3)[C@H]21 [Lovastatin] (20 µM) as the compound, how does the growth read?
Answer: The growth was 1.

Question: CN(C)CCN(Cc1ccc(Cl)cc1)c1ccccn1 [Chloropyramine hydrochloride] (20 µM) was tested. Which growth did it give?
Answer: The growth was 1.03.

Question: With COC(c1ccccc1)(c1ccccc1)[C@H](Oc1nc(C)cc(C)n1)C(=O)O [Ambrisentan] (20 µM) as the compound, how does the growth read?
Answer: Its growth is 1.2.

Question: Which growth does the source give for O=C(O)CCC(=O)Nc1ccc(S(=O)(=O)Nc2nccs2)cc1 [Succinylsulfathiazole] (20 µM) here?
Answer: Its growth is 1.11.

Question: Which growth does the source give for CN(C)CCC=C1c2ccccc2C=Cc2ccccc21 [Cyclobenzaprine hydrochloride] (20 µM) here?
Answer: The growth was 1.01.
